# High-throughput results as filed in PubChem BioAssay.
# Compounds with a hit are over-represented: about 9.6% of the library has one in this group of screens.
# hDAT+cocaine = changed hDAT dopamine uptake under cocaine IC80, either direction, primary screen, cocaine antagonist project, cell-based, LLC-PK1 hDAT, [14C]-dopamine uptake, MLSMR; 110,000 tested, 1.3% active; LLC-PK1 hDAT cells, [14C]-dopamine uptake with cocaine IC80; actives deviate in either direction; B-score at 10 µM; Sodium-dependent dopamine transporter (Homo sapiens), Q01959;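 active = Z score or B-score, a plate-position-corrected score, falls beyond the plate's 99.7% confidence bounds, in either direction; inactive = both scores lie inside the 99.7% bounds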;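 note: scored against the spread of the other compound wells on the same plate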
# PostGolgi yeast = phenotypic screen on post-Golgi transport, primary screen; post-Golgi transport phenotypic cell assay; inhibition, % at 10 µM; 98,000 tested, 0.9% active; AID 739, 2007;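 note: yeast cells grown in 1536-well plates; yeast grown about 18 h at 30C before absorbance read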
# PLAP act = PLAP enzyme activators, biochemical, luminescence, HTS; Alkaline phosphatase, placental type (Homo sapiens), P05187; purified PLAP enzyme, luminescent substrate read-out; active compounds read high; activation fold at 20 µM; 96,000 tested, 1.2% active; AID 696, 2007; in the data active = activation fold above about 2
# Target sequence (P05187 whole entry, looked up): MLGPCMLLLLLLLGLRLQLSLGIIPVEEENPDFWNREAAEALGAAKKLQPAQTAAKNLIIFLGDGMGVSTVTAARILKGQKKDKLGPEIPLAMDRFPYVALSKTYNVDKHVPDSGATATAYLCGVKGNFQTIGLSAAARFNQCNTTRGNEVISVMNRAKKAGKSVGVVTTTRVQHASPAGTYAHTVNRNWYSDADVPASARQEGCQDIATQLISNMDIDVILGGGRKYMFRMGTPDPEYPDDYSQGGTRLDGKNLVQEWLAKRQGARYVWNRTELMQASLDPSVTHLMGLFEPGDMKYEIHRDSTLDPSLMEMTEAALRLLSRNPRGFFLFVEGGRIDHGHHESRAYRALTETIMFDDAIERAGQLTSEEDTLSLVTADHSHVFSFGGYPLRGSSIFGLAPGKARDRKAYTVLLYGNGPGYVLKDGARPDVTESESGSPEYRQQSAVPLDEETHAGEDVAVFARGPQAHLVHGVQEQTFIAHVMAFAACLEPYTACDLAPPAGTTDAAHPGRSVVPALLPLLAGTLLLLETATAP
# Cav3 T inh = Cav3.2 calcium influx blockers – cell-based, Fluo-4 calcium fluorescence, FDSS, MLSMR library, primary screen | Cav3.2-expressing cells; active compounds read low | 100,000 tested, 4% active | Voltage-dependent T-type calcium channel subunit alpha-1H (Homo sapiens), O95180 | B-score at 10 µM;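 active = single-dose well whose peak fluorescence ratio is a statistical outlier from its plate by either plate-standardised score or position-corrected B-score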
# PostGolgi ctrl = growth inhibition of yeast control strain, primary screen, counter-screen for post-Golgi transport modulator project; inhibition, % at 10 µM; 98,000 tested, 5% active; efflux-deficient yeast background strain, growth absorbance A615, 16 h
# * hit, by the source's call; . = not tested or not shown. Cut-off read from the data, not from the text of the source, unless noted: active = inhibition above about 30%; inactive = the rest.
SMILES,hDAT+cocaine,PostGolgi yeast,PLAP act,Cav3 T inh,PostGolgi ctrl
CCn1cc([N+](=O)[O-])c(C(=O)Nc2ccc3c(c2)OCCO3)n1,-0.48,-10,1,1,33*
O=S(=O)(c1ccc(OCC(O)CN2CCN(c3ccccc3)CC2)cc1)N1CCOCC1 (stereo not given),0.95,-6,1.4,-0.1,-7
COc1ccc(OC)c(C(O)c2nc3ccccc3n2C(C)C)c1 (stereo not given),1.4,1,1,-0.83,6
Oc1ccc(NCc2ccccc2OCc2ccccc2F)cc1,0.24,0,0.8,-1.4,9
O=C(NCCC1=CCCCC1)C1COc2ccccc2O1 (stereo not given),0.95,-5,1.3,-2,11
COc1ccc(-c2nnc(NC(=O)c3cc(Cl)ccc3Cl)o2)cc1,1.7,13,1,-5.2*,16
CCOc1ccc(NC(=O)CCCOc2cc(=O)n(C)c3ccccc23)cc1,-0.22,23,0.9,0.32,16
O=C(NCc1ccc2c(c1)OCO2)c1ccc2c(c1)C(=O)N(Cc1cccnc1)C2=O,0.00095,-2,0.9,-1.3,3
Cc1[nH]nc2c1C(c1cn[nH]c1-c1ccc(F)cc1)C(C#N)=C(N)O2 (stereo not given),-0.19,14,1.5,.,-2
CCCCCCn1c(N2CCN(c3cccc(Cl)c3)CC2)nc2c1c(=O)[nH]c(=O)n2C,0.31,7,1,-1.9,20
CCOC(=O)C1CCCN(C(=O)CN2CCN(Cc3ccc(Cl)cc3)C2=O)C1 (stereo not given),-0.0012,-2,1.1,.,28
O=C(NC1CCN(C(=O)N2c3ccccc3Sc3ccccc32)CC1)c1ccccc1Cl,0.78,9,1.2,-1.6,43*
Cc1ccc(-n2cc(-c3ccccc3)[nH]c2=O)cc1F,0.68,7,1.1,.,0
Cc1ccc(N(CC(=O)NCCSCc2ccco2)S(=O)(=O)c2ccc(C)cc2)cc1,-0.0095,-3,1.3,-5.3*,16
O=C(/C=C/c1ccc2c(c1)OCO2)Nc1nc(-c2ccccc2)cs1,-0.33,-8,0.9,-2.2,21
C=CCn1c(COc2ccc(Cl)cc2)nnc1SCc1ccc(C#N)cc1,-0.48,47*,0.9,-7.7*,41*
CCOc1cccc(-c2nn3c(-c4ccco4)nnc3s2)c1,0.28,5,0.9,0.37,43*
O=C(COC(=O)c1ccccn1)NCCCc1ccccc1,-0.35,1,0.9,-0.29,0
COC(=O)Nc1nnc(-c2ccccc2Cl)s1,0.52,-5,0.9,0.85,1
O=C(Nc1ccc(Cl)cc1)N(Cc1cccs1)Cc1cccs1,0.15,2,0.9,-0.035,35*
COc1cc2c(cc1NC(=O)COc1ccc3ccccc3c1)oc1ccccc12,-7.8*,2,1.2,-2.4,3
CCOC(=O)c1c(-c2ccc(C)o2)csc1NC(=O)CN(C)CC(=O)Nc1ccc(C)cc1,0.0086,-8,2.2*,-0.44,7
COc1cc(C2C3=C(CC(C)(C)CC3=O)N(C)C(=O)N2C)cc(OC)c1OC (stereo not given),0.45,9,1.3,-0.41,10
CC1(C)CC2CC(C)(CN2C(=O)c2cc(-c3ccccc3O)on2)C1 (stereo not given),-0.14,11,1.3,-0.06,78*
O=C(Cc1ccc(Br)cc1)c1ccc(O)cc1O,-1.5,-3,1.2,-8.6*,30*
SMILES,hDAT+cocaine,PostGolgi yeast,PLAP act,Cav3 T inh,PostGolgi ctrl
CCOC(=O)C(NC(C)=O)C(OC(C)=O)c1cccc(N(CCO)CCO)c1 (stereo not given),-0.58,6,1.2,-0.024,7
N#Cc1c(NC(=O)c2ccc(Cn3cc(Br)cn3)o2)sc2c1CCCCC2,1.9,2,0.9,-4.1,35*
COc1cccc(-c2nn(C)c3sc(C(=O)NCc4ccc(C)cc4)cc23)c1,1.4,-8,1.8,-2,25
CCOC(=O)CSc1nnc(CNc2ccc(Cl)cc2)n1-c1ccccc1,0.16,60*,1.4,-1.8,50*
O=C(N/C=C/c1ccccc1)Nc1ccc(Cl)cc1,-0.13,1,1,-0.67,3
Cn1c(=O)c2[nH]c(CN3CCN(Cc4ccccc4)CC3)nc2n(C)c1=O,-1,-2,1,1.4,-14
O=C(Nc1ccccc1)N1CCn2c1nc1ccccc12,0.82,0,0.9,0.85,14
CC(C)N(Cc1nnc(-c2ccccc2Cl)o1)C(=O)c1cccc(C#N)c1,.,.,0.9,.,.
O=C(C1CCCN(S(=O)(=O)c2ccc(F)cc2)C1)N(Cc1cccs1)C1CC1 (stereo not given),0.27,-2,1.5,-4.1*,17
O=C(O)C1CC(c2cccc(Br)c2)=NO1 (stereo not given),-0.01,-9,1,0.095,4
O=c1c2cc(N3CCOCC3)ccc2[nH]c(=S)n1Cc1ccc(Cl)cc1,-0.28,1,1.4,-1.1,40*
CCC(C)n1cnc2c(c1=O)c1nc3ccccc3nc1n2Cc1ccc2c(c1)OCO2 (stereo not given),4.1*,15,1.4,-0.94,23
CCOC(=O)C1CCCN(S(=O)(=O)c2ccccc2)C1 (stereo not given),-0.6,7,1,-0.63,14
CCOC(=O)CS(=O)(=O)c1nc(-c2ccc(F)cc2)cc(C(F)(F)F)n1,0.21,8,1.1,0.85,48*
Cc1cc(=O)[nH]c(SCC(=O)Nc2nc(-c3ccccc3)cs2)n1,.,5,1.2,.,25
CCN(CC)S(=O)(=O)c1cc(C(=O)n2cccn2)c(Cl)cc1Cl,0.96,-2,1.2,2,6
O=C(NCC(c1cccnc1)N1CCN(c2ccc(F)cc2)CC1)c1cccc(Cl)c1 (stereo not given),1.5,77*,1.3,-1.9,91*
Clc1ccc(CSc2nccn2Cc2ccccc2)cc1,0.76,0,1.1,-5*,-1
Cc1cccc(N(CC(=O)NC2CCCCC2)C(=O)CCC(=O)Nc2ccccn2)c1,-0.18,.,1.2,-4.2*,.
Cc1cccc(-c2noc(Cc3ccccc3)n2)c1,-1.5,-1,0.9,-0.22,4
COc1ccc(-c2nn3c(-c4ccco4)nnc3s2)cc1OC,0.11,11,1,-1.1,31*
O=C(CN1CCC(n2nnc3cc(F)ccc32)CC1)Nc1ccc2c(c1)CCC2,0.93,-3,1.2,-5.6*,3
COc1cc2c(cc1OC)C(c1ccc(N(C)C)cc1)CC(=O)N2 (stereo not given),0.35,-1,1.2,.,0
Cc1ccc(S(=O)(=O)Nc2cc(C)c(O)c(S(=O)(=O)c3ccc(C)cc3)c2)cc1,-0.28,2,1.2,-3.7*,17
CS(=O)(=O)N1CCN(C(=O)c2cc(-c3cccs3)nc3ccccc23)CC1,-3*,-6,1.3,-0.034,5
CCN(C(=O)c1ccc(C(C)(C)C)cc1)c1nnc(Cn2nnc3ccccc32)s1,-1,-2,1.3,-8*,43*
